The supplement of paper PMC13380429

Test system: Vero E6 infected with SARS-CoV-2
Test: inhibition of SARS-CoV-2 cytopathic effect; higher = more antiviral protection, active = above 15
Settings: 48 h

Measured: inhibition of SARS-CoV-2 cytopathic effect

COc1ccc(NS(=O)(=O)c2ccc(N)cc2)nn1 [sulfamethoxypyridazine]
inactive: 1 nM 3.44% | 8.33 nM 2.28% | 100 nM 2.29% | 833.33 nM 3.71% | 10000 nM 2.16%

Cc1cc(SCc2sc(-c3ccc(C(F)(F)F)cc3)nc2C)ccc1OCC(=O)O
inactive: 1 nM -0.18% | 8.33 nM 1.2% | 100 nM 0.1% | 833.33 nM 1.79% | 10000 nM -2.99%

O=C(Nc1ccncc1)C(=O)c1cn(Cc2ccc(Cl)cc2)c2ccccc12 [indibulin]
inactive: 1 nM 1.08% | 8.33 nM 1.94% | 100 nM 0.77% | 833.33 nM 0.68% | 10000 nM -6.21%

O=C1C2CCN(CC2)C1(CO)CO
inactive: 1 nM -0.42% | 8.33 nM 1.99% | 100 nM 3.09% | 833.33 nM 2.96% | 10000 nM 5.06%

CNC(=O)c1ccc2c(c1)S(=O)(=O)c1ccccc1C2=O
inactive: 1 nM 0.15% | 8.33 nM 0.66% | 100 nM 1.63% | 833.33 nM -1.32% | 10000 nM -0.42%

COc1cccc(C(=O)CCN[C@@H](C)[C@H](O)c2ccccc2)c1 [oxyfedrine]
inactive: 1 nM 0.05% | 8.33 nM 1.34% | 100 nM -0.45% | 833.33 nM 0.14% | 10000 nM 1.77%

CC(C)(C)NCC(O)c1cc(Cl)c(N)c(Cl)c1 (stereo not given) [clenbuterol]
inactive: 1 nM -0.45% | 8.33 nM -0.13% | 100 nM 1.96% | 833.33 nM -0.35% | 10000 nM -2.77%

Cn1cnc([N+](=O)[O-])c1Sc1ncnc2[nH]cnc12 [azathioprine]
inactive: 1 nM -3.67% | 8.33 nM 2.21% | 100 nM 2.74% | 833.33 nM 3.46% | 10000 nM -3.46%

CCN(CC)C(=O)c1ccc(C2=CC3(CCNCC3)Oc3cccc(O)c32)cc1
inactive: 1 nM -0.93% | 8.33 nM -0.47% | 100 nM -4.19% | 833.33 nM -2.26% | 10000 nM -2.32%

O=C(O)C(=O)CBr [3-bromopyruvate]
inactive: 1 nM -3.69% | 8.33 nM 1.4% | 100 nM 4.96% | 833.33 nM 0.7% | 10000 nM 1.43%
